The entries come from a sample that favours hits as a whole.
CHX counter – Cycloheximide Counterscreen for Small Molecule Inhibitors of Shiga Toxin; AID 2314, 2010; cell reporter, cycloheximide protein synthesis inhibition counterscreen; 300,000 compounds, 12% hits; max response, %; in the data active = max response mostly above about 13%, no sharp cut-off; inactive = mostly below about 14%; also: read at 38.3 µM for the half of the compounds with a filed dose; 0% is about no effect
NS1 inh – qHTS Assay for Inhibitors of Influenza NS1 Protein Function; Potency, µM (series often up to 46.1 µM), for inactives: at the top dose activity, positive = more growth; 270,000 compounds, 0.4% hits; AID 2326, 2010; calls by dose curve; also: potency is read from the fitted curve at half-maximal effect; actives are rising curves; nearly all actives have a fitted effect of over 50% in size
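Read-out: OD600 growth recovery of NS1-expressing budding yeast. Cells grown overnight at 30C in -URA glucose medium, washed, resuspended and diluted 1:100 in 2% galactose assay medium, pH 6.0. Same strain lacking NS1 served as positive control.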
AmpC inh detg – qHTS Inhibitors of AmpC Beta-Lactamase (assay with detergent); P00811; AmpC hydrolysis of nitrocefin, absorbance 480 nm, 0.01% Triton; Potency, µM (highest dose often 114 µM), for inactives: at the top dose activity change, negative = inhibition, most hits filed as inhibitors; 370,000 compounds, 0.041% hits; AID 485294, 2010;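 also: potency is read from the fitted curve at half-maximal effect; 0% = no-compound wells and -100% = no-enzyme wells; nearly all actives have a fitted effect of over 25% in size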
Target sequence (P00811 whole entry, looked up): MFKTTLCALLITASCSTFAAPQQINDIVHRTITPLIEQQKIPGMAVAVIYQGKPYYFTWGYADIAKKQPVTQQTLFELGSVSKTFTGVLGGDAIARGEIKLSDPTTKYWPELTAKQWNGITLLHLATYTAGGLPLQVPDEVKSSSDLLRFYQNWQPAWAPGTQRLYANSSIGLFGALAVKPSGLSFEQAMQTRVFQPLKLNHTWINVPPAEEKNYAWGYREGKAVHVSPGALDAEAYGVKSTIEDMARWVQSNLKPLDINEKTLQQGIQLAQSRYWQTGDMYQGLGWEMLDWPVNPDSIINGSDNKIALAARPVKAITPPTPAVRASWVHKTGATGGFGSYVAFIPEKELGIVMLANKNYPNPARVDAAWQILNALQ
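20 mM phosphate pH 7.0 + 0.01% (detergent screen) or 0.0001% Triton X-100; 5.3 nM AmpC reagent; cpd preinc 15 min RT; nitrocefin (800 uM stock) to start; A480 q20 s × 4 min; Activity was normalised to no-enzyme and no-compound control wells.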
AmpC no deterg – qHTS Inhibitors of AmpC Beta-Lactamase (assay without detergent). 330,000 compounds, 0.52% hits. AmpC nitrocefin hydrolysis, absorbance 480 nm, 0.0001% Triton. P00811. Potency, µM (series often up to 57.1 µM), without a hit: top-dose activity change, negative = inhibition, actives largely listed as inhibitors;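 also: potency is read from the fitted curve at half-maximal effect; plate controls were no compound for no effect and no enzyme for full effect; nearly all actives have a fitted effect of over 20% in size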
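AmpC (5.3 nM in the dispensed reagent) in 20 mM phosphate pH 7.0 with 0.01% (detergent screen) or 0.0001% Triton X-100 was preincubated with compounds for 15 min at room temperature. Nitrocefin was then added from an 800 uM solution, and hydrolysis was followed at 480 nm.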
Shiga inhibitor – A qHTS for Small Molecule Inhibitors of Shiga Toxin; 290,000 compounds, 9.2% hits; inhibition, % at 38.7 µM; AID 2315, 2010; Vero cells, Shiga toxin protein synthesis inhibition reporter; in the data active = inhibition mostly above about 28%, no sharp cut-off; inactive = mostly below about 43%; also: 0% is about no effect
Starred values were filed as active, the others as inactive; ? = inconclusive; / = no result given; + = active, no number; ! = repeats disagree. Unless noted, calls follow the shape of the dose curve; as a rule, active = well fitted curve in the direction sought with a large enough effect; inconclusive = small, poorly fitted or top-dose-only effect, or another doubt; inactive = no such curve, though single readings can be large; an effect the other way counts as inactive or inconclusive.

SMILES	CHX counter	NS1 inh	AmpC inh detg	AmpC no deterg	Shiga inhibitor
OC[C@@H]1OC(O)[C@@H](O)[C@H](O)[C@@H]1O (stereo partly drawn)	-5.0	/	/	/	-5.5
CCOC(=O)CSc1nc2cc3c(cc2cc1C#N)OCO3	26.7	?	-17.4%	-14.7%	182.0*
O=C(Nc1cccc(C(=O)N2CCN(c3cccc(Cl)c3)CC2)c1)c1nsc2ccccc12	/	/	17.3%	/	/
CC(=O)Oc1ccc(/C=C2/CCc3ccccc3C2=O)cc1	16.1*	-53.5%	6.2%	-31.4%	15.6
Cc1ccc(C(=O)C(NC(=O)c2ccco2)Nc2sc3c(c2C(N)=O)CCCC3)cc1 (stereo not drawn)	13.2*	6.7%	-5.5%	-19.3%	+
CC(=O)Nc1ccc(C#Cc2ccc(NC(C)=O)cc2)cc1	33.6*	8.4%	3.7%	-1.5%	67.8*
O=C(Cc1ccc(Br)cc1)Nc1ccc2[nH]ncc2c1	-0.9	1.0%	?	-28.6%	/
CC(=O)Nc1cccc(Oc2ccc3c(c2)C(=O)NC3=O)c1	22.0*	9.5%	?	-15.5%	/
COc1cc(OC)c(Nc2cc(C)nc3ncnn23)cc1Cl	/	/	-1.4%	/	/
COc1cccc(-c2cc(C(=O)N3CCCCCC3)no2)c1	37.1*	-95.2%	?	18.8%	54.1*
Cc1ccccc1OCC(=O)NC1=NCCS1	29.2*	-8.1%	-15.6%	-12.0%	31.9*
Cc1nn2c(-c3ccccc3)nnc2c2ccccc12	11.3*	-36.6%	-13.1%	-3.1%	40.7
COc1cccc(C2CC(=O)Nc3c2c(=O)n(C)c2ncnn32)c1OC (stereo not drawn)	/	/	-1.7%	/	/
Cc1nn(CC(C)C(=O)N2CCN(S(=O)(=O)c3ccc(Cl)cc3)CC2)c(C)c1C (stereo not drawn)	-2.0	0.2%	2.7%	165.9%	-3.8
CSc1cccc(NC(=O)CCCn2c(=O)c3cccn3c3cccnc32)c1	9.3	8.9%	-6.6%	-18.7%	16.4
COc1cccc(C(=O)Nc2sc3c(c2C#N)CCN(C(C)=O)C3)c1	25.2*	/	-1.2%	-13.6%	47.1
Cn1c(SCC(=O)c2ccc(-c3ccccc3)cc2)nnc1-c1ccco1	28.2*	-33.1%	?	-49.4%	29.2*
Cc1cc(S(=O)(=O)Nc2ccc(F)cc2)c(C)s1	-1.6	2.9%	1.9%	-17.0%	29.2
CCOC(=O)c1ccc(NC(=O)Nc2ccc3c(c2)OCCO3)cc1	13.2*	-41.3%	-3.4%	-43.1%	32.2*
Cc1ccc(CCCNC(=O)C2CCC(=O)N(Cc3cccc(F)c3)C2)cc1 (stereo not drawn)	13.8*	-0.3%	-2.2%	134.6%	-2.2
O=[N+]([O-])c1ccc(CN2CCN(c3nc4ccccc4s3)CC2)cc1	11.5*	5.9%	-5.7%	7.2%	24.0
O=C(COc1ccc(-c2ccccc2)cc1)N1CCN(C(=O)c2cccs2)CC1	15.2*	8.0%	1.4%	-27.2%	40.2*
O=C(NC1CC1)c1sc2ccccc2c1Cl	31.6*	-6.3%	-0.3%	-12.8%	58.5*
COCCCN(C(=S)NC(=O)C(C)(C)C)c1c(N)n(Cc2ccccc2)c(=O)[nH]c1=O	-2.5	-1.3%	9.7%	-14.7%	-1.7
O=C(Nc1ccc(C(=O)O)cc1)/C(=C\C=C\c1ccccc1)NC(=O)c1ccccc1Br	7.4	24.1%	?	-51.7%	6.4
SMILES	CHX counter	NS1 inh	AmpC inh detg	AmpC no deterg	Shiga inhibitor
COc1ccc2nc(SCC(=O)N3CC(=O)Nc4ccccc43)c(C#N)cc2c1	-2.2	5.0%	?	-51.9%	-7.2
O=C(Nc1nc2n(n1)C(c1ccc(F)cc1)C=C(c1ccccc1)N2)c1cccc([N+](=O)[O-])c1 (stereo not drawn)	/	/	15.9%	/	/
Cc1cc(Br)c2[nH]cc(CCNC(=O)c3ccco3)c2c1	-2.7	-47.1%	-13.3%	-8.0%	7.4
CCc1ccc(OCC2c3cc(OC)c(OC)cc3CCN2C(=O)c2ccc(S(=O)(=O)N3CCCC3)cc2)cc1 (stereo not drawn)	/	/	-0.1%	/	/
Cc1sc2nc(-c3ccc(Br)cc3)oc(=O)c2c1C	-2.7	7.2%	?	51.7%	-6.6
COc1cc(C(=O)Nc2nc3ccccc3s2)ccc1OCc1c(C)noc1C	18.5*	-3.1%	-3.4%	-7.7%	11.6
COc1ccc(NC(=O)C(OC(=O)c2ccc([N+](=O)[O-])o2)c2ccccc2)cc1Cl (stereo not drawn)	20.3*	13.8%	-5.1%	-23.2%	18.0
Cc1ccc(OCC(=O)Nc2ccon2)c([N+](=O)[O-])c1	41.8*	-1.6%	5.4%	-23.5%	84.0*
Fc1ccc(-c2cn3ccccc3n2)cc1	34.0*	-13.9%	4.7%	3.5%	76.9
S=c1nc(Cc2ccc(Cl)cc2)[nH]c2ccccc12	12.6*	/	?	-22.5%	-7.9
CCOC(=O)Cc1csc(-n2sc3ccccc3c2=O)n1	38.1*	-67.3%	2.2%	-24.5%	32.7
Cc1nc2ccc(S(=O)(=O)N(C)CC(=O)Nc3ccc(Br)c(C)c3)cc2s1	/	/	-0.1%	/	/
CC(C)(C)CC(C)(C)c1cc(O)c(O)c(CN2CCCCC2)c1	/	-4.1%	/	/	/
COc1ccc(C(=O)NCCSc2c[nH]c3ccccc23)cc1OC	/	/	11.5%	/	/
CC(=O)N(C)c1nnc(-c2ccccn2)s1	15.0*	7.2%	?	-4.4%	13.3
CCNC(=O)COC(=O)COc1ccc(Cl)cc1C	-1.6	-63.1%	-8.7%	-3.1%	25.3
COc1ccc(-c2ccc(=O)n(Cc3ccccc3)n2)cc1	21.1*	1.7%	-10.0%	11.5%	28.2*
Cc1ccc(C2=CC(c3ccc(N(C)C)cc3)n3nnnc3N2)cc1 (stereo not drawn)	25.6*	-16.7%	-6.5%	-20.5%	23.9
COc1cccc(NC(=O)Cn2c(=O)n(-c3ccc(CC(=O)NCC4CCCO4)cc3)c(=O)c3ccccc32)c1 (stereo not drawn)	/	/	20.7%	/	/
COC(=O)Cn1c(=NC(=O)c2ccc(Cl)s2)sc2cc(C)ccc21	18.2*	?	?	-17.7%	39.5
O=C(CCSc1ccc(Cl)cc1)NC1CCCC1	-0.7	1.9%	?	-14.4%	-2.2
O=C(Nc1ccc(OC(F)F)cc1)Nc1cccc(C(F)(F)F)c1	11.9*	-209.0%	1.6%	-32.5%	-1.0
Brc1ccc(-c2csc(NNC3=NCCCCC3)n2)cc1	24.9*	?	-2.4%	22.7%	42.4
C/C(=N\NC(=O)c1ccc(Cl)cc1)c1ccc2[nH]ccc2c1	24.4*	-6.1%	0.9%	-37.7%	56.8
Nc1ccccc1Oc1ccc2ccccc2c1	14.2	/	-5.0%	-3.1%	42.5*
